# Measured values reported in PubChem BioAssay (EPA / NIEHS).
# Results filed as inconclusive are left out. Active and inactive are the calls of the source. The calls were made as follows: active = hit-call score of the fitted dose curve at least 0.9, where 1 is the maximum; inconclusive = response in the unintended direction; inactive = score below 0.9.
# Legend:
# [1] = target: human Serotonin, 5-Hydroxytryptamine Receptor 7 (5HT7), HTR7 (gene 3363) (UniProt P34969); experiment: NVS_GPCR_h5HT7: NovaScreen (NVS) G Protein-Coupled Receptor Assay for human Serotonin, 5-Hydroxytryptamine Receptor 7 (5HT7) (AID 2283255);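 also: hits reduce specific radioligand binding relative to DMSO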
# Procedure, shortened: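 Filter-bound radioactivity counted after 1 h, with loss of specific radioligand binding fitted against DMSO. Membrane protein came from CHO cells expressing human 5HT7. Chemicals were tested first at 25 uM in duplicate, then in concentration series if active.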
# [2] = target: Type-1 angiotensin II receptor (Homo sapiens) (UniProt P30556); experiment: NVS_GPCR_hAT1: NovaScreen (NVS) G Protein-Coupled Receptor Assay for human Angiotensin II receptor type 1 (AT1) (AID 2283263)
# Procedure, shortened: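 Hits from a 25 uM duplicate screen (threshold e.g. 30% inhibition) were run in concentration-response with 50 uM top concentration. Displacement of specific radioligand from KAN-TS membrane preparations measured after 3 h by filter scintillation, DMSO as baseline.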
# [3] = target: human Adrenergic, Beta 1 Receptor (Adrb1), ADRB1 (gene 153) (UniProt P08588); experiment: NVS_GPCR_hAdrb1: NovaScreen (NVS) G Protein-Coupled Receptor Assay for human Adrenergic, Beta 1 Receptor (Adrb1) (AID 2283258)
# Procedure, shortened: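 Membranes/protein extracted from human neuroepithelioma cells, radioligand competition binding read by filtration and scintillation 2 h post-dose. Single 25 uM duplicate screen, then concentration-response follow-up; DMSO as negative control.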
# [4] = target: human Adrenergic, Beta 3 Receptor (Adrb3), ADRB3 (gene 155) (UniProt P13945); experiment: NVS_GPCR_hAdrb3: NovaScreen (NVS) G Protein-Coupled Receptor Assay for human Adrenergic, Beta 3 Receptor (Adrb3) (AID 2283262)
# Procedure, shortened: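 A cell-free filter binding assay read by scintillation counting, with displacement of a specific radioligand measured after 1 hour. The receptor source was SK-N-MC extracts (cells pretreated with isoproterenol and 8-bromo-cAMP). Compounds were first tested at 25 uM in duplicate and then in concentration series.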
# [5] = target: human Histamine 1 Receptor (H1), HRH1 (gene 3269) (UniProt P35367); experiment: NVS_GPCR_hH1: NovaScreen (NVS) G Protein-Coupled Receptor Assay for human Histamine 1 Receptor (H1) (AID 2283268)
# Procedure, shortened: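 Filter-based scintillation detection of radioligand binding to human H1, 1 h incubation; chemicals screened in duplicate at 25 uM, then concentration-response; signal loss relative to DMSO taken as activity.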
# [6] = target: D(1A) dopamine receptor (Homo sapiens) (UniProt P21728); experiment: NVS_GPCR_hDRD1: NovaScreen (NVS) G Protein-Coupled Receptor Assay for human Dopamine Receptor D1 (DRD1) (AID 2283269)
# Procedure, shortened: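 Cell-free radioligand binding to human DRD1 from HEK293 membranes, read 1 h after dosing by filter-based scintillation counting. Loss of signal versus DMSO baseline marks displacement. Primary screen at 25 uM single concentration in duplicate; actives followed up in concentration series.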
# [7] = test system: guinea pig Muscarinic, Peripheral (Mperiperal) Receptor, Non-selective Binding, gene 100379235; experiment: NVS_GPCR_gMPeripheral_NonSelective: NovaScreen (NVS) G Protein-Coupled Receptor Assay for guinea pig Muscarinic, Peripheral (Mperiperal) Receptor, Non-selective Binding (AID 2283250)
# Procedure, shortened: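 Screened in duplicate at 25 uM, hits retested in concentration series to 50 uM max, using bladder membrane radioligand displacement from guinea pig. Filtration and scintillation counting 1 h post-dose, fitted relative to DMSO.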
# [8] = test system: guinea pig Leukotriene B4 Receptor (LTB4), gene 100379538; experiment: NVS_GPCR_gLTB4: NovaScreen (NVS) G Protein-Coupled Receptor Assay for guinea pig Leukotriene B4 Receptor (LTB4) (AID 2283247)
# Procedure, shortened: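 Membranes from guinea pig spleen incubated 2 h with radioligand and compound; bound counts measured by filtration and scintillation. Screened first at 25 uM in duplicate, then actives titrated to a 50 uM top concentration relative to DMSO.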
# [9] = target: guinea pig Opioid, Kappa 1 Receptor (OpiateK), OPRK1 (gene 100135587) (UniProt P41144); experiment: NVS_GPCR_gOpiateK: NovaScreen (NVS) G Protein-Coupled Receptor Assay for guinea pig Opioid, Kappa 1 Receptor (OpiateK) (AID 2283252);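 also: radioligand displacement from kappa opioid receptor in guinea pig cerebellar membranes; active means reduced radioligand binding relative to DMSO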
# Procedure, shortened: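 Cell-free tissue prep: guinea pig cerebellar membranes, radioligand displacement, 2 h incubation. Readout: filtration plus scintillation counting. Primary single-point 25 uM duplicate; actives retested in concentration series; DMSO negative control.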
# [10] = target: Beta-2 adrenergic receptor (Homo sapiens) (UniProt P07550); experiment: NVS_GPCR_hAdrb2: NovaScreen (NVS) G Protein-Coupled Receptor Assay for human Adrenergic, Beta 2 Receptor (Adrb2) (AID 2283261)
# Procedure, shortened: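 Compounds screened in duplicate at 25 uM, then actives in concentration series. Human beta-2 receptor from CHO material, cell-free; radioligand displacement after 1 h measured by filtration and scintillation against DMSO baseline.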
# [11] = target: human Serotonin, 5-Hydroxytryptamine Receptor 6 (5HT6), HTR6 (gene 3362) (UniProt P50406); experiment: NVS_GPCR_h5HT6: NovaScreen (NVS) G Protein-Coupled Receptor Assay for human Serotonin, 5-Hydroxytryptamine Receptor 6 (5HT6) (AID 2283253)
# Procedure, shortened: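 Filter scintillation counting of radioligand displacement from HEK293-expressed 5HT6, 1 hour post-dose, with loss of signal relative to DMSO. Single 25 uM duplicates first, with concentration series for confirmation.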
# [12] = test system: bovine Histamine 1 Receptor (H1), gene 281231; experiment: NVS_GPCR_bH1: NovaScreen (NVS) G Protein-Coupled Receptor Assay for bovine Histamine 1 Receptor (H1) (AID 2283246)
# Procedure, shortened: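 Hits from a 25 uM duplicate primary screen were retested in concentration series (top 50 uM); binding measured as scintillation-counted displacement of radioligand from bovine cerebellar membranes after 1 h, normalised to DMSO.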
# [13] = target: human Adenosine A1 Receptor (AdoRA1), ADORA1 (gene 134) (UniProt P30542); experiment: NVS_GPCR_hAdoRA1: NovaScreen (NVS) G Protein-Coupled Receptor Assay for human Adenosine A1 Receptor (AdoRA1) (AID 2283254)
# Procedure, shortened: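 Membranes from human cortical tissue were incubated with radioligand and test chemical for 1 hour, then filtered and counted. Activity was taken as signal loss relative to DMSO, screened at 25 uM in duplicate before concentration-response follow-up.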
# [14] = target: human Adenosine A2a Receptor (AdoRA2a), ADORA2A (gene 135) (UniProt P29274); experiment: NVS_GPCR_hAdoRA2a: NovaScreen (NVS) G Protein-Coupled Receptor Assay for human Adenosine A2a Receptor (AdoRA2a) (AID 2283256)
# Procedure, shortened: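 Compounds screened in duplicate at 25 uM, with actives followed up in concentration series, for displacement of a radioligand from HEK293-derived receptor protein. Bound counts read by filter scintillation at 1.5 hours, DMSO as baseline.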
# [15] = NVS_GPCR_bNPY_NonSelective: NovaScreen (NVS) G Protein-Coupled Receptor Assay for bovine Neuropeptide Y (NPY) Receptor, Non-selective Binding (AID 2283245)
# Procedure, shortened: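 Displacement of radioligand from bovine hippocampal membrane receptors, read by filtration and scintillation counting after 1 hour. Concentration-response to a top of 50 uM followed a 25 uM duplicate primary screen. Loss of signal versus DMSO.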
# [16] = target: human Dopamine Receptor D4.4 (DRD4.4), DRD4 (gene 1815) (UniProt P21917); experiment: NVS_GPCR_hDRD4.4: NovaScreen (NVS) G Protein-Coupled Receptor Assay for human Dopamine Receptor D4.4 (DRD4.4) (AID 2283264)
# Procedure, shortened: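 Filter-binding assay with a tritiated or iodinated ligand, cell-free receptor prepared from CHO, 1 hour. Loss of bound radioactivity versus DMSO; single 25 uM duplicate screen, then concentration-response for actives.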
# [17] = target: human Adrenergic, Alpha 2A Receptor (Adra2A), ADRA2A (gene 150) (UniProt P08913); experiment: NVS_GPCR_hAdra2A: NovaScreen (NVS) G Protein-Coupled Receptor Assay for human Adrenergic, Alpha 2A Receptor (Adra2A) (AID 2283257)
# Procedure, shortened: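 Displacement of a specific radioligand from HT29 membrane protein was counted by filter scintillation after 1 h. Compounds were screened in duplicate at 25 uM, and actives were retested in concentration series. Fitting was positive-direction against DMSO.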
# [18] = target: human Adrenergic, Alpha 2c Receptor (Adra2C), ADRA2C (gene 152) (UniProt P18825); experiment: NVS_GPCR_hAdra2C: NovaScreen (NVS) G Protein-Coupled Receptor Assay for human Adrenergic, Alpha 2c Receptor (Adra2C) (AID 2283259)
# Procedure, shortened: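 Screened first in duplicate at 25 uM, with actives then run as concentration series. Membranes from Sf9 cells were exposed for 1 h, and displacement of radioligand was counted after filtration, using DMSO as baseline.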
# Beta-2 adrenergic receptor (Homo sapiens), sequence (P07550 whole entry, looked up): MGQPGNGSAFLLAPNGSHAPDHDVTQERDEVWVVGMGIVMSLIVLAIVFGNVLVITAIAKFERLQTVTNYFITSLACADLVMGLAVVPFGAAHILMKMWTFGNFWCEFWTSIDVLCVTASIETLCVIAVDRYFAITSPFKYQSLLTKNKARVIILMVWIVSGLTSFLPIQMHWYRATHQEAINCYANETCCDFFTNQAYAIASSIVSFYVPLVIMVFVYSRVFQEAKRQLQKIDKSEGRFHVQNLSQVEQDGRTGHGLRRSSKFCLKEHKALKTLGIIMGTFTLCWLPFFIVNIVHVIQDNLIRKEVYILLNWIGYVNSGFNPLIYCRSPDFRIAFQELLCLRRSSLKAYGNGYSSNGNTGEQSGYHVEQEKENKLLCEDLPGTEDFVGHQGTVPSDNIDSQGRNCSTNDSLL
# guinea pig Opioid, Kappa 1 Receptor (OpiateK), OPRK1 (gene 100135587), sequence (P41144 whole entry, looked up): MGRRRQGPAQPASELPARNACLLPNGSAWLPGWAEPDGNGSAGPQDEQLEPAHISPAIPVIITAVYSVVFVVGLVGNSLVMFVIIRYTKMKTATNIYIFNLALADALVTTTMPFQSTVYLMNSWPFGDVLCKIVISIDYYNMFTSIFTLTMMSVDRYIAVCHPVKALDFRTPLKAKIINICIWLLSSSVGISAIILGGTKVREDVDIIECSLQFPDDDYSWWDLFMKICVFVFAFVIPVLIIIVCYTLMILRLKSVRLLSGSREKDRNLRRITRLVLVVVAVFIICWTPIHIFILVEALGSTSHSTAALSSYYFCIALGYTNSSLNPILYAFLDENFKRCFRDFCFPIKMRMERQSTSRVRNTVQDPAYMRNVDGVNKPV
# human Adrenergic, Beta 3 Receptor (Adrb3), ADRB3 (gene 155), sequence (P13945 whole entry, looked up): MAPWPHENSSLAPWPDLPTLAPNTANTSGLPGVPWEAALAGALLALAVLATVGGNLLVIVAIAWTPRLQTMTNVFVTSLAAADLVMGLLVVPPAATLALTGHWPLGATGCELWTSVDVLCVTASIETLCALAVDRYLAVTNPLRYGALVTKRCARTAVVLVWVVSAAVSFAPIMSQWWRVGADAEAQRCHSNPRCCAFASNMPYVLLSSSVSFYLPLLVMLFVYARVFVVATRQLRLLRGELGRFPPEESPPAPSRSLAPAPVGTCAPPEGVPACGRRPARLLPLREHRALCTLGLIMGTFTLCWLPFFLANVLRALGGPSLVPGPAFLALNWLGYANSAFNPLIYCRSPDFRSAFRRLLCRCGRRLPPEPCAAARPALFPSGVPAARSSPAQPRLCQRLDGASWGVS
# human Serotonin, 5-Hydroxytryptamine Receptor 7 (5HT7), HTR7 (gene 3363), sequence (P34969 whole entry, looked up): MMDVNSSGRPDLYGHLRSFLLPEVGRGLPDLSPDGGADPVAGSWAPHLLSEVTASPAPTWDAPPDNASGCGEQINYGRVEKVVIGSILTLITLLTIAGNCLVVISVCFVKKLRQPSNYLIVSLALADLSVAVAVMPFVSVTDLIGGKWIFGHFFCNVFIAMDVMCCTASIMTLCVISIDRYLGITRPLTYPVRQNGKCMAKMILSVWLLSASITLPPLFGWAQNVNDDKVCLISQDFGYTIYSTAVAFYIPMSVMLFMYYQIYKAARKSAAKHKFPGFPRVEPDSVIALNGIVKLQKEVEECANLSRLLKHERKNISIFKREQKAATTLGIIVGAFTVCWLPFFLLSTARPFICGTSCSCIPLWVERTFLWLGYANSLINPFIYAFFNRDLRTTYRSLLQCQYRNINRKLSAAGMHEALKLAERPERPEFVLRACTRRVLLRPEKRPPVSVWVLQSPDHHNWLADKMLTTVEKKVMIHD
# human Histamine 1 Receptor (H1), HRH1 (gene 3269), sequence (P35367 whole entry, looked up): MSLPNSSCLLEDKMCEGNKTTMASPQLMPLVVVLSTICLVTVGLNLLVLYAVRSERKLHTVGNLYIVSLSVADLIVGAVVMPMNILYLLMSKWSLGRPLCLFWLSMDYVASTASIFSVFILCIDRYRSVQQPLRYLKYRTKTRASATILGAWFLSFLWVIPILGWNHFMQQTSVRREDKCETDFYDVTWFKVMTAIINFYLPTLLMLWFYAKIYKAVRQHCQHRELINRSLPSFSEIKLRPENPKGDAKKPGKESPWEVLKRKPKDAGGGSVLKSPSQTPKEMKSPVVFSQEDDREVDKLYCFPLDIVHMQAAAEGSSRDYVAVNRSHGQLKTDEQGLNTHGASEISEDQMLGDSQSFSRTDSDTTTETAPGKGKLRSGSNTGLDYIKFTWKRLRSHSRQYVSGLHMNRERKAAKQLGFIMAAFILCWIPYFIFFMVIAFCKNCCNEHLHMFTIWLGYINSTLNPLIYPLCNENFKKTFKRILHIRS
# human Serotonin, 5-Hydroxytryptamine Receptor 6 (5HT6), HTR6 (gene 3362), sequence (P50406 whole entry, looked up): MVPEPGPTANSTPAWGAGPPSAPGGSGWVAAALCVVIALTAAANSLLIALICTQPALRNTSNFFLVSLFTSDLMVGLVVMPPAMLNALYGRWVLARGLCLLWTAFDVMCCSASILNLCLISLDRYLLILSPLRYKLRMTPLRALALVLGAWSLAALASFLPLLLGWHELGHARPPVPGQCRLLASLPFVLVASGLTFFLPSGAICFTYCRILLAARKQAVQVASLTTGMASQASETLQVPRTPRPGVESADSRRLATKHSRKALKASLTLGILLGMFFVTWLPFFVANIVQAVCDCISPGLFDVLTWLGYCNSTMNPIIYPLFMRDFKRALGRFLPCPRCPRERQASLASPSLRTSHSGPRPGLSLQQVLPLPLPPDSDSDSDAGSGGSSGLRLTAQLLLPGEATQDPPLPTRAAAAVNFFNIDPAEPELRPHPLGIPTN
# human Adenosine A1 Receptor (AdoRA1), ADORA1 (gene 134), sequence (P30542 whole entry, looked up): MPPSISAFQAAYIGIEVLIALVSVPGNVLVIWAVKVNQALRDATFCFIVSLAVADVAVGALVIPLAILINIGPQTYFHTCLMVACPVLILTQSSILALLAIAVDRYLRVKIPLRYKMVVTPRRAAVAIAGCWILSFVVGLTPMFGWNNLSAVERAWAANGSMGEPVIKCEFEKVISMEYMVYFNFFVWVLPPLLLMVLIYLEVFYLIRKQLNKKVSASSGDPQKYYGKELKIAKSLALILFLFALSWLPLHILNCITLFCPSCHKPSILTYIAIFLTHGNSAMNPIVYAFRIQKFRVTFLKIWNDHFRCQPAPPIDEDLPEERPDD
# human Adenosine A2a Receptor (AdoRA2a), ADORA2A (gene 135), sequence (P29274 whole entry, looked up): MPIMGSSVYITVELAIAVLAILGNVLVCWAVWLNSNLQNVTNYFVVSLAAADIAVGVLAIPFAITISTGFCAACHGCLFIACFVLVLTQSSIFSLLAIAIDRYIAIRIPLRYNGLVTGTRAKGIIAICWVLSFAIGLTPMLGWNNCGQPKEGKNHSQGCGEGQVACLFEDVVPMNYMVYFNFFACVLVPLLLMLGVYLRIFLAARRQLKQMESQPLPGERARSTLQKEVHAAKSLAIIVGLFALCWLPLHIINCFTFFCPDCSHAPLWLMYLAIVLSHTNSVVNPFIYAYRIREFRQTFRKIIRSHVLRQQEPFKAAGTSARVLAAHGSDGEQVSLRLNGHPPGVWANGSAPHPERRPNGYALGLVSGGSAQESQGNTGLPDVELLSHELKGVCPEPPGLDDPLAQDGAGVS
# Type-1 angiotensin II receptor (Homo sapiens), sequence (P30556 whole entry, looked up): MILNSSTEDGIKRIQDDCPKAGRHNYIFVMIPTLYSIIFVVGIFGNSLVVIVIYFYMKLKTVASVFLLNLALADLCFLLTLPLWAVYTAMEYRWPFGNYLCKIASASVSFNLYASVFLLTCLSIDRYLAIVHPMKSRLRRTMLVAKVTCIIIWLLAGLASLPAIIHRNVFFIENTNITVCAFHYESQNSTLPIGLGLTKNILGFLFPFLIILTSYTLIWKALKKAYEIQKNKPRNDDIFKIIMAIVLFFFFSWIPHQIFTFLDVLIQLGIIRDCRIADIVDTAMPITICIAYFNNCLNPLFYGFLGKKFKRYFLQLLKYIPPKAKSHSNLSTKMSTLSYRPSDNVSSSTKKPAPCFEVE
# D(1A) dopamine receptor (Homo sapiens), sequence (P21728 whole entry, looked up): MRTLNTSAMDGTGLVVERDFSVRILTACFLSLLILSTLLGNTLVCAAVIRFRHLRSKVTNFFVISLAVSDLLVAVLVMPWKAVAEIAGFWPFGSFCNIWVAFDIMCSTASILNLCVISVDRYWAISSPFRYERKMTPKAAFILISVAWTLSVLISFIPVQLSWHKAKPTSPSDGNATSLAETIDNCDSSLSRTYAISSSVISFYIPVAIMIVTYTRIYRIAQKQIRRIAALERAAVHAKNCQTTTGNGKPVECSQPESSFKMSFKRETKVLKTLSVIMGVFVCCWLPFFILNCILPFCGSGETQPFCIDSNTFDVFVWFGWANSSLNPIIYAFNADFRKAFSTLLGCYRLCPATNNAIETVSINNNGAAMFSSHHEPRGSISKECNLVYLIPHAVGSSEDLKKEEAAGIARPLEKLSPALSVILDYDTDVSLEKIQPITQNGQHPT
# human Dopamine Receptor D4.4 (DRD4.4), DRD4 (gene 1815), sequence (P21917 whole entry, looked up): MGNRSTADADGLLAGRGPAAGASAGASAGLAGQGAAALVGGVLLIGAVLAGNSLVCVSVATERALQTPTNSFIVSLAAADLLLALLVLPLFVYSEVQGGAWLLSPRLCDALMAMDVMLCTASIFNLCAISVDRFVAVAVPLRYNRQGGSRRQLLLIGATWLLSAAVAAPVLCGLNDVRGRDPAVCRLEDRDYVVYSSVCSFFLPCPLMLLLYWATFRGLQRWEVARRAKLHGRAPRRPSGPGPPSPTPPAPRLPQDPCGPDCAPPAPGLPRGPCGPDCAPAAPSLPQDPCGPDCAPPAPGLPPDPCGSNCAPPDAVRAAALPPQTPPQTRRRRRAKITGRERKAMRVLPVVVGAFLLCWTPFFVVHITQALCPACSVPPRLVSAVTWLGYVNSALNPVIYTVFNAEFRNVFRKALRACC
compound,measurement,setting,value
CCOC(=O)C(C)OC(=O)c1cc(Oc2ccc(C(F)(F)F)cc2Cl)ccc1[N+](=O)[O-] (centres undefined),AC50,[1],15.3 µM (active)
COC(=O)N(C(=O)N1CO[C@@]2(C(=O)OC)Cc3cc(Cl)ccc3C2=N1)c1ccc(OC(F)(F)F)cc1,outcome,[1],inactive
same,outcome,[2],inactive
CC1(C)C(C=C(Cl)Cl)C1C(=O)OC(C#N)c1cccc(Oc2ccccc2)c1 (centres undefined),AC50,[1],6.91 µM (active)
same,outcome,[2],inactive
CC(C)Nc1nc(Cl)nc(NC(C)C)n1,AC50,[3],6.34 µM (active)
O=C(O)c1c(Cl)ccc2cc(Cl)cnc12,outcome,[4],inactive
CN/C(=N\[N+](=O)[O-])NCc1cnc(Cl)s1,outcome,[4],inactive
CCOP(=O)(OCC)Oc1nc(Cl)c(Cl)cc1Cl,outcome,[5],inactive
same,outcome,[6],inactive
CCOc1nc(F)cc2nc(S(=O)(=O)Nc3c(Cl)cccc3Cl)nn12,outcome,[7],inactive
Cc1ccc(N=CN(C)C=Nc2ccc(C)cc2C)c(C)c1,AC50,[1],0.574 µM (active)
same,outcome,[6],inactive
Clc1nc(Cl)nc(Nc2ccccc2Cl)n1,outcome,[5],inactive
CC(C)Oc1cccc(NC(=O)c2ccccc2C(F)(F)F)c1,outcome,[4],inactive
CCN(CC)C(=O)C(C)Oc1cccc2ccccc12 (centres undefined),outcome,[8],inactive
same,AC50,[9],25 µM (active)
CN=C=S,outcome,[10],inactive
CC(C)N1C(=O)N(c2ccccc2)CSC1=NC(C)(C)C,outcome,[11],inactive
COP(=S)(OC)SCn1nnc2ccccc2c1=O,AC50,[12],2.4 µM (active)
same,outcome,[7],inactive
same,AC50,[13],9.98 µM (active)
same,outcome,[14],inactive
same,outcome,[10],inactive
same,outcome,[5],inactive
CO/N=C(/C1=NOCCO1)c1ccccc1Oc1ncnc(Oc2ccccc2Cl)c1F,outcome,[9],inactive
same,outcome,[13],inactive
Cc1cc(C)nc(Nc2ccccc2)n1,AC50,[14],10.9 µM (active)
Nc1c(Cl)c(Cl)nc(C(=O)O)c1Cl,outcome,[10],inactive
N#Cc1c[nH]cc1-c1cccc2c1OC(F)(F)O2,outcome,[15],inactive
same,outcome,[11],inactive
same,outcome,[10],inactive
same,outcome,[16],inactive
Cn1c(-c2ccccc2)cc(-c2ccccc2)[n+]1C,AC50,[7],6.52 µM (active)
same,AC50,[9],12 µM (active)
same,AC50,[1],14.8 µM (active)
same,AC50,[17],1.32 µM (active)
same,AC50,[18],3.74 µM (active)
CCN(CC)c1nc(C)cc(OP(=S)(OC)OC)n1,outcome,[8],inactive
